# DT40 TDP1 CPT = qHTS for Inhibitors of human tyrosyl-DNA phosphodiesterase 1 (TDP1): qHTS in cells in presence of CPT. chicken DT40 Tdp1-/-;hTDP1 cells + 20 nM CPT, ATP luminescence, 48 h. Potency, µM (doses to about 46.2 µM), for inactives: at the highest dose activity change, negative = growth inhibition, actives largely listed as inhibitors. 420,000 tested, 12% active. AID 686979, 2013; further: on the % scale 0 is the no-effect control and ±100 the full control effect; nearly all actives have a fitted effect of over 55% in size
#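 Chicken DT40 Tdp1-/- cells stably complemented with human TDP1 were seeded at 400 cells/well in medium containing 20 nM camptothecin, exposed to pin-transferred compounds, and grown at 37 °C for at least 48 hr. Viability was read as ATP luminescence.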
# ClpP mod = qHTS Assay for Activators of ClpP; ATP-dependent Clp protease proteolytic subunit (Bacillus subtilis (strain 168)), P80244; purified B. subtilis ClpP, FRET peptide cleavage, 20 min; Potency, µM (series often up to 57.5 µM), for the others: at the top dose activity change, negative = active; 340,000 tested, 1.9% active; active means well fitted falling curve with a large enough effect; inconclusive means small, poorly fitted or top-dose-only effect; inactive means no such curve, though single readings can be large or run the other way; further: the source files actives as falling curves though it sought activators and does not explain the sign; nearly all actives have a fitted effect of over 65% in size
# Target sequence (P80244 whole entry, looked up): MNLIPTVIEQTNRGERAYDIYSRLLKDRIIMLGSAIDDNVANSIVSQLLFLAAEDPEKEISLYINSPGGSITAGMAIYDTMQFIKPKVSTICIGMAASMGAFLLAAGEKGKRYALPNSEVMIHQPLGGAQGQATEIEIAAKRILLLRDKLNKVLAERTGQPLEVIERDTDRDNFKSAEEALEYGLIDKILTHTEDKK
#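 FRET quenching reversal measured ClpP activation: 10 microg/mL B. subtilis ClpP at pH 8 with the FRET-FV decapeptide, read at 430 nm after 320 nm excitation. The 20-min minus 0-min signal was scaled between DMSO/no-enzyme wells and ADEP (5.8 microM final).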
# TDP1 inh = qHTS Assay for Inhibitors of Tyrosyl-DNA Phosphodiesterase (TDP1); Tyrosyl-DNA phosphodiesterase 1 (Homo sapiens), Q9NUW8; recombinant TDP1, AlphaScreen DNA substrate cleavage; Potency, µM (top dose mostly 130 µM), for inactives: top-dose activity change, negative = inhibition, hits mostly inhibitors; 350,000 tested, 0.28% active; AID 485290, 2010; further: on the % scale 0 is the no-effect control and ±100 the full control effect; nearly all actives have a fitted effect of over 40% in size
#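 Steps: enzyme plus compound, 15 min RT; add biotin/phosphotyrosine-FITC oligonucleotide (15 nM final), react 5 min; add donor/acceptor beads (10 ug/ml final), 10 min; read AlphaScreen. Tdp1 at 1 nM final.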
# TDP1 cell noCPT = qHTS for Inhibitors of human tyrosyl-DNA phosphodiesterase 1 (TDP1): qHTS in cells in absence of CPT; DT40 Tdp1-/- hTDP1 cells, no CPT, ATP luminescence, 48 h; Potency, µM (titrated, usually from 46.2 µM), for inactives: at the highest dose activity change, negative = growth inhibition, most hits filed as inhibitors; 420,000 tested, 15% active; AID 686978, 2013; further: on the % scale 0 is the no-effect control and ±100 the full control effect; nearly all actives have a fitted effect of over 55% in size
#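 Growth kinetics read by CellTiter-Glo luminescence after ≥48 hr at 37 °C. Cells: DT40 Tdp1-/- stably carrying human TDP1, 400 per well, compound exposure in the absence of CPT (DMSO vehicle).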
# Active calls of the source: *; u = inconclusive; x = no result given; [ ] = dose if it differs, or a comment. Rows were chosen to be rich in hits. Some 17% of all compounds tested hit in one or more screens of this group. Unless noted, the call rests on the fitted dose curve; in most records, active means well fitted curve in the direction sought with a large enough effect; inconclusive means small, poorly fitted or top-dose-only effect, or another doubt; inactive means no such curve, though single readings can be large; an effect the other way counts as inactive or inconclusive. Potency means the concentration at half of the fitted maximal effect.
SMILES,DT40 TDP1 CPT,ClpP mod,TDP1 inh,TDP1 cell noCPT
O=C(NCCc1ccccc1)c1ccc(Cn2c(SCc3ccc(F)cc3)nc3cccnc32)cc1,u,u,3.7%,-28.9%
CCC[C@@H]1C=C(C(=O)OCC)[C@H](c2ccccc2)N1S(=O)(=O)c1ccc(C)cc1,5.17µM*,-4.1%,x,5.17µM*
Cc1ccc(-c2cc(C(=O)Nc3cccc(S(=O)(=O)N(C)C)c3)c3ccccc3n2)o1,u,x,12.9%,16.4µM*
Cc1ccc(-c2nc3ncccc3o2)cc1NC(=O)c1ccc2c(c1)OCO2,1.9%,x,x,-13.4%
COc1cc(OC)cc(-c2c(-c3cccs3)c3cc(-c4ccc5c(c4)OCO5)ccc3n2C)c1,u,4.3%,-0.2%,u
Cc1ccc(NS(=O)(=O)c2ccc3[nH]c4c(c3c2)CCCC4)cc1N(C)C,u,-3.4%,11.2%,u
COC(=O)C1=C(C)N(Cc2ccccc2)C(=NCC(C)C)N[C@H]1c1ccccc1,4.11µM*,-7.9%,x,4.11µM*
Cc1ccc(N2C(N)=C(C#N)C3(C(=O)N(C)c4ccccc43)C3=C2CC(C)(C)CC3=O)cc1Cl (centres undefined),u,-0.1%,1.0%,16.4µM*
CC(=O)Nc1cccc(-c2nc3ccccc3[nH]2)c1,7.6%,x,5.7%,2.5%
Cc1ccc2[nH]c(=O)c3cc(C(=O)NCCc4ccc(Cl)cc4)sc3c2c1,u,u,3.8%,u
COc1cccc(C(=O)NC2CC3CCCC(C2)N3S(=O)(=O)c2ccccc2)c1 (centres undefined),13µM*,x,1.9%,11.6µM*
COc1cc(C(=O)NCC(c2ccco2)S(=O)(=O)c2ccccc2)cc(OC)c1OC (centres undefined),u,3.5%,0.0%,u
CC(C)N1CC2=C(OC(N)=C(C#N)C2c2cccnc2)/C(=C/c2cccnc2)C1 (centres undefined),1.5%,-3.2%,2.1%,3.9%
CC(=O)c1ccc(OCc2cc(C(=O)N(C)Cc3cc(C)no3)no2)cc1,-11.8%,-0.9%,3.2%,-22.9%
O=S(=O)(NCc1ccccc1Cl)c1ccc(N2CCCCS2(=O)=O)cc1,16.4µM*,-1.6%,3.8%,20.6µM*
COc1cc(OC)cc(C(=O)Nc2ccc(N3CCN(C(=O)c4cccs4)CC3)cc2)c1,5.8µM*,-0.5%,5.3%,5.17µM*
CN(C)CCCNc1nc(-c2ccc(Cl)cc2)nc2ccccc12,u,-1.1%,x,u
Cc1ccc2cc(CN(CC3CCCO3)C(=S)NCc3ccco3)c(=O)[nH]c2c1C (centres undefined),u,-2.8%,4.6%,13µM*
O=[N+]([O-])c1ccc2cn(-c3ccccc3)nc2c1,u,-2.6%,3.8%,u
CCSc1nnc(NC(=O)C2CC(=O)N(Cc3ccccc3)C2)s1 (centres undefined),2.0%,x,-1.3%,2.6%
C[C@H]1CN([C@@H](C)CO)S(=O)(=O)c2ccc(Br)cc2O[C@H]1CN(C)S(=O)(=O)c1ccccc1F,2.9%,1.5%,x,4.5%
O=C(Nc1ccccc1Oc1ccccc1)C1CCCC1,-12.4%,-1.3%,-3.2%,-18.7%
CC(C)C(=O)Nc1ccc2nc(SCC(=O)N3CCc4ccccc43)sc2c1,10.3µM*,-5.8%,-3.6%,4.11µM*
N#C/C(=C\c1ccc(-c2ccc(C(=O)O)cc2)o1)c1nc2ccccc2[nH]1,u,-8.6%,-0.4%[12.3 µM],u
Clc1ccc(Cn2ncc3c(N4CCN(c5ccccc5)CC4)ncnc32)cc1,23.1µM*,4.2%,x,23.1µM*
SMILES,DT40 TDP1 CPT,ClpP mod,TDP1 inh,TDP1 cell noCPT
Cc1ccc(NC(=O)C2CSC3(C)CCC(=O)N23)cc1S(=O)(=O)N1CCCCCC1 (centres undefined),u,-0.4%,2.0%,u
Cc1ccc(NC(=O)CSc2ccc(C(N)=O)cc2[N+](=O)[O-])cc1C,10.3µM*,x,-5.1%,16.4µM*
Cc1ccc2c(=O)cc(C(=O)Nc3sc4c(c3C(=O)NCc3ccco3)CCC4)oc2c1,-6.0%,0.6%,6.1%,-22.4%
COc1ccc(CNC(=O)c2cccc(-c3ccc(C)c4ccccc34)n2)cc1,u,25.1µM*,-1.3%,18.4µM*
CCS(=O)(=O)NC(C)C(c1cccs1)N1CCN(c2ccc(OC)cc2)CC1 (centres undefined),20.6µM*,-2.4%,1.2%,23.1µM*
COc1ccccc1N1CCN(Cc2cc(=O)oc3cc(C)ccc23)CC1,23.1µM*,-4.2%,x,u
CC(=O)c1nn(-c2cccc(Br)c2)cc1C(=O)c1ccc(Br)cc1,13µM*,1.3%,1.0%,11.6µM*
O=C(COc1ccc(Cl)cc1)N(Cc1ccco1)c1ccccn1,-14.2%,-0.8%,4.7%,-28.6%
CO[C@H]1COC(=O)C/C=C\[C@H](C)[C@@H](OC)COC(=O)[C@@H](C)COC(=O)C/C=C\[C@@H]1C,x,x,2.6%[21 µM],x
Cc1ccc(NC(=O)c2ccc(C#CC3(O)CCCCC3)cc2)cc1C,23.1µM*,49.7%,5.3%,16.4µM*
Cc1ccc(C)c(NC(=O)CSc2c3c(nc4ccc(Cl)cc24)CCCC3)c1,20.6µM*,1.5%,0.0%,20.6µM*
CC(=O)c1sc(NC(=O)C2CCN(C(=O)c3ccccc3C)CC2)nc1-c1ccccc1,18.4µM*,-4.0%,x,u
Cc1cc(Cn2nc(-c3ccccc3)cc2C(=O)NCC2CC2)on1,-20.6%,-3.4%,-0.8%,-9.8%
O=C(CSc1nc2ccsc2c(=O)n1Cc1ccccc1)NCC1CCCO1 (centres undefined),4.8%,x,2.3%,-2.5%
Cc1ccc(NC(=O)CN2C(=O)S/C(=C/c3ccc(O)c([N+](=O)[O-])c3)C2=O)cc1C,0.3%,x,79.4µM*,-10.1%
N#CCCCS(=O)(=O)c1nc2ccccc2s1,x,x,6.9%,x
Cc1cccc(-c2nc3c(C#N)c[nH]n3c2NC2CCCCC2)c1,u,0.4%,5.7%,20.6µM*
O=C(c1cc(C2CC2)nn1-c1ccccc1)N1CCN(c2ccccc2O)CC1,u,13.2%,2.2%,16.4µM*
N#Cc1c(N)sc2c1CCN(CCc1ccccc1)C2,18.4µM*,22.4µM*,2.4%,u
CC(C)OC(=O)[C@@H]1CC[C@H](C)[C@@H](CCC[C@@H]2C[C@@H](O)C[C@H](CC#N)O2)O1,x,x,15.6%,x
COC(=O)CNC(c1ccccc1)c1cc(Br)ccc1NC(=O)c1cc(OC)c(OC)c(OC)c1 (centres undefined),16.4µM*,u,1.3%[12.3 µM],7.31µM*
C[C@@H]1C(c2ccccc2)=NN(c2ccccc2)[C@H]1C(=O)N1CCOC1=O,u,-8.2%,-7.3%[56.1 µM],u
COc1cccc(OC2(C)CCN(Cc3ccc(-c4ccccn4)cc3)C2)c1 (centres undefined),20.6µM*,-0.8%,x,u
O=c1cc(CN2CCCCC2)c2c(ccc3ccccc32)o1,u,-20.3%,x,u
Cc1cc2c(s1)c1cnn(Cc3c(F)c(F)cc(F)c3F)c(=O)c1n2C,x,x,-2.6%,x

# Screening results: PubChem BioAssay, National Center for Advancing Translational Sciences (NCATS)
